High-throughput results as filed in PubChem BioAssay.
ELG1 genotox = qHTS screen for small molecules that induce genotoxicity in human embryonic kidney (HEK293T) cells expressing luciferase-tagged ELG1; HEK293T ELG1-luciferase reporter, luminescence, 16 h; Potency, µM (series often up to 46 µM), hits mostly activators; actives 1.3% (n = 330,000); note: nearly all actives have a fitted effect of over 60% in size
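Reporter readout depends on ELG1 protein level, which increases with genetic stress. After 16 hr compound exposure at 37 °C, luciferase activity was quantified using ONE-Glo.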
NPC1 prom act = qHTS Assay for NPC1 Promoter Activators | Huh7 NPC1 promoter luciferase reporter, 24 h | Potency, µM (titrated, usually from 9.22 µM), most hits filed as activators | actives 2.4% (n = 320,000); note: nearly all actives have a fitted effect of over 60% in size
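In 1536-well qHTS, Huh7 cells harboring an NPC1 promoter–luciferase construct received compound for 24 h; activation was quantified by luminescence following luciferase reagent addition.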
SMN2 splice enh = qHTS Assay for Enhancers of SMN2 Splice Variant Expression; actives 2.8% (n = 210,000); HEK293 SMN2-luciferase splicing reporter, luminescence, 30-36 h; AID 1458, 2008; Potency, µM (highest dose often 46.1 µM), actives largely listed as activators; note: nearly all actives have a fitted effect of over 55% in size
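qHTS luciferase splicing reporter: luminescence rises when SMN2 exon 7 is included in transfected HEK293 cells. Compound exposure lasted 30-36 h at 37C, with 4.5 mM final sodium butyrate as control, followed by a ONE-Glo read.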
Rab9 prom act = qHTS Assay for Rab9 Promoter Activators. Huh7 Rab9 promoter-luciferase reporter, luminescence, 24 h. Potency, µM (series often up to 9.22 µM), most hits filed as activators. actives 2.8% (n = 320,000). AID 485297, 2010; note: nearly all actives have a fitted effect of over 60% in size
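Huh7 cells stably carrying Rab9 promoter–luciferase reporter, plated 1500 cells/well, compound added after 2 h and incubated 24 h at 37 °C; luciferase luminescence then read after 10 min with detection reagent.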
FLuc counter = qHTS profiling assay for firefly luciferase inhibitor/activator using purifed enzyme and Km concentrations of substrates (counterscreen for miR-21 project) | Luciferin 4-monooxygenase (Photinus pyralis), P08659 | purified FLuc, Km substrates, luminescence inhibition | actives 6.9% (n = 360,000) | Potency, µM (top dose mostly 57.5 µM), actives largely listed as inhibitors; note: nearly all actives have a fitted effect of over 55% in size
Target sequence (P08659 whole entry, looked up): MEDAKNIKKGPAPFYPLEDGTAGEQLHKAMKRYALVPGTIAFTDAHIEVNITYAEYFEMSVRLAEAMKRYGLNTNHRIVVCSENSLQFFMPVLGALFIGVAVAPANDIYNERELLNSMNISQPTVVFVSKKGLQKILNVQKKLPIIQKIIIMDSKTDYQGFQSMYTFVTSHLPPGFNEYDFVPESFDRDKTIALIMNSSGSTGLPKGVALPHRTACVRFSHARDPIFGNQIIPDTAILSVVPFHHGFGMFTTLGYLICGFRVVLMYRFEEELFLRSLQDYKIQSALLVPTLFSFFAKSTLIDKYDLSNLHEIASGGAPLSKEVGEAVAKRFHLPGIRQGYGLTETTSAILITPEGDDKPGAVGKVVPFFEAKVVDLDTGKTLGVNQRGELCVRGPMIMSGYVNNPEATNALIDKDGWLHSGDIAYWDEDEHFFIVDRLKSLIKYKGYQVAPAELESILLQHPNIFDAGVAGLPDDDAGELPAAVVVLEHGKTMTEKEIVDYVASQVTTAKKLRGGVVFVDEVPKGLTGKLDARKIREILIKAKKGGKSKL
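Biochemical qHTS of compounds, final roughly 60 µM downward over six points, against 10 nM purified firefly luciferase using Km concentrations of substrates (10 uM D-luciferin, 10 uM ATP) in Tris acetate pH 7.5 buffer; luminescence output.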
A number is an active result; – = inactive; ? = inconclusive; · = no result given; ! = a repeat was not active; [ ] = remark or other dose. Shown are actives, neighbours in structure and some others; about 7.5% of the full set was active somewhere. Calls come from the whole dose curve; as a rule, active = well fitted curve in the direction sought with a large enough effect; inconclusive = small, poorly fitted or top-dose-only effect, or another doubt; inactive = no such curve, though single readings can be large; an effect the other way counts as inactive or inconclusive.

SMILES	ELG1 genotox	NPC1 prom act	SMN2 splice enh	Rab9 prom act	FLuc counter
CC(Sc1nc(N)cc(=O)[nH]1)C(=O)N1CCOCC1 (centres undefined)	–	–	·	–	–
O=C(CSCc1ccc(Cl)cc1Cl)Nc1ccccc1C(=O)Nc1ccc(C(=O)O)cc1	–	–	–	–	19µM
Cc1cccc(OC(C)C(=O)NC2CCS(=O)(=O)C2)c1C (centres undefined)	–	–	·	–	–
COc1ccccc1C(=O)Nc1nnc(SCC(=O)NCC2CCCO2)s1 (centres undefined)	?	1.4µM	·	3.5µM	6µM
O=C(Nc1ccc2sccc2c1)c1ccc(Cl)s1	1.5µM	1.4µM	7.1µM	1µM	0.67µM
CCN1CCc2nc(NC(=O)c3ccccc3)sc2C1	·	·	–	·	7.6µM
COc1ccc(N/N=C(\C#N)C(=N)SCc2ccccc2)cc1	–	–	–	–	26.9µM
COCCCn1c(O)c(/C=C2\N=C(C#N)C(=Nc3ccc(C)cc3)O2)sc1=S	–	–	·	–	6.75µM
C/C(=N\NC(=O)c1cccc(Br)c1)c1ccccn1	?	–	·	–	13.5µM
O=C(/C=C/Sc1ccccc1)c1ccccc1	?	–	–	–	0.43µM
COc1ccc(C2NC(=O)C(C#N)=C(S)N2c2cccc(C)c2)cc1OC (centres undefined)	–	–	–	–	?
CCCCN(C)/C=N/c1c(C#N)cnn1-c1ccc(C)cc1	–	–	–	–	–
Cc1ccc(NC(=O)CSc2nc(O)cc(=O)n2C)cc1	–	–	–	–	?
O=C1c2c(O)ccc(O)c2C(=O)c2c(NCCNCCO)ccc(NCCNCCO)c21	–	–	–	–	19µM
Cc1ccc(OCc2cc(C(=O)N3CCC(Oc4cccnc4)CC3)no2)cc1C	–	–	·	–	–
COc1cc(CNc2ccc(S(N)(=O)=O)cc2)ccc1OCC(=O)NC1CCCCC1	–	–	–	–	–
O=C(N/N=C/c1ccoc1)c1cc(Br)ccc1O	–	–	·	–	3µM
Cc1csc2nc(CNC(=O)c3ccco3)cn12	18µM	?	20µM	?	17µM
O=C(CSCSCC(=O)Nc1ccc2c(c1)OCO2)Nc1ccc2c(c1)OCO2	–	–	–	–	17µM
O=C(Nc1ccc([N+](=O)[O-])cc1Cl)c1cc(Cl)ccc1O	?	0.0651µM	25.1µM!	0.1µM	0.213µM
Cc1ccccc1NC(=O)C(=O)Nc1ccccc1C	?	1.3µM	·	0.89µM	?
Cc1cc(C)cc(NC(=O)CCc2c(C)nn(-c3ccc(N4CCOCC4)nn3)c2C)c1	–[9.26 µM]	–	·	–	15µM
O=C(CSc1nnc(-c2ccco2)n1Cc1ccccc1)c1ccccc1	?	4.5µM	–	1.4µM	12µM
CCN(CC)c1ccc(/C=N/NC(=O)Nc2ccccc2)cc1	–	3.98µM	20µM	3.16µM	5.36µM
CC(C)(C)NC(=O)C(OC(=O)c1ccco1)c1ccc(Cl)cc1 (centres undefined)	–	–	·	–	–
SMILES	ELG1 genotox	NPC1 prom act	SMN2 splice enh	Rab9 prom act	FLuc counter
O=C(C(Sc1ccccc1)c1ccccc1)N1CCN(c2ccccc2F)CC1 (centres undefined)	–	–	–	–	–
O=C(NNC(=O)c1sc2cccc(Cl)c2c1Cl)Nc1ccccc1	–	–	–	–	–
Cc1cc(NC(=O)c2cc(-c3ccc(Br)cc3)on2)no1	–	–	–	–	–
Cc1cc(NC(=O)c2cc3ccccc3o2)ccc1NC(=O)c1ccccc1	–	–	·	–	?
C=CCn1c(N)c(C(=O)NCCC2=CCCCC2)sc1=S	?	–	12.6µM	–	?
Cc1ccc(NC(=O)/C=C/c2ccco2)nc1	4.1µM	?	14µM	–	6µM
O=C(Nc1nccs1)c1ccc(NC(=O)c2ccco2)cc1	?	4µM	?	2.8µM	17µM
Cc1ccc(/C=C/C(=O)Nc2ccccc2C(N)=O)cc1	?	2.8µM	3.5µM	1.4µM	0.85µM
O=C(NC(=S)Nc1cc(C(F)(F)F)ccc1Cl)c1ccccc1	–	–	–	–	–
COc1cc(C(=O)NNC(=S)NC(=O)c2ccc3c(c2)OCO3)cc(OC)c1OC	–	–	·	–	–
COc1cccc(-c2ccc(SCC(=O)N3CCc4ccccc43)nn2)c1	–	–	–	–	21.3µM
O=C(OCCN1CCCCC1)c1cc2ccccc2o1	–	–	–	–	?
COC(=O)CSc1nc2cc3c(cc2cc1C#N)OCO3	?	0.89µM	10µM	0.79µM	–
COC(=O)c1ccc(N2NC(=O)/C(=C/c3ccc(-c4ccc(Cl)c(C(=O)O)c4)o3)C2=O)cc1	–	–	–	–	11µM
CC1CCN(C(=O)CSc2nnc(-c3ccco3)o2)CC1	–	–	–	–	–
CCOc1ccc(-n2nc(CO)c(C(=O)NCc3cccc(OC)c3)n2)cc1	·	·	–	·	15µM
Cc1ccc(S(=O)(=O)N2CCN(C(=O)CCCOc3cccc(C)c3)CC2)cc1	–	–	·	–	–
O=C(CSc1nnc(-c2ccncc2)o1)NC1CCCCC1	–	–	·	–	–
N#C/C(=N\Nc1ccc(Cl)cc1)C(=N)N1CCCCC1	–	0.398µM	?	·	1.69µM
COc1cc(C(=S)N2CCOCC2)ccc1OS(=O)(=O)c1ccc(C)cc1	–	–	·	–	–
O=C(O)CCc1nc2cc(C(F)(F)F)ccc2n(Cc2ccccc2)c1=O	–	–	·	–	–
Cc1ccnc(NC(=O)Cn2c(=O)oc3ccccc32)c1	–	–	·	–	?
COCCNc1nc(-c2cc3ccccc3o2)cs1	?	1.58µM	3.16µM	1µM	1.51µM
CCOC(=O)CC1C(=O)NCCN1C(=S)NC(=O)c1ccccc1OC (centres undefined)	–	–	·	–	–
Cc1cc(=O)nc2c3ccccc3n(CC(=O)NCCCN3CCOCC3)n12	–	–	·	–	–
SMILES	ELG1 genotox	NPC1 prom act	SMN2 splice enh	Rab9 prom act	FLuc counter
COc1ccc(OCc2cccc(C(=O)Nc3ccc(CN4CCCCC4)cc3)c2)cc1	?	1.12µM	1.78µM	0.891µM	12µM
CCN(c1ccccc1)S(=O)(=O)c1nnc(NC(=O)c2ccccc2OC)s1	–	–	·	–	1.7µM!
CCOC(=O)Cc1nnc(NC(=O)C23CC4CC(CC(C4)C2)C3)s1	–	–	·	–	?
COc1ccc2c(c1OC)C(=O)N1c3ccccc3C(=O)OC21 (centres undefined)	·	·	–	·	·
CCOc1ccc(CCNC(=O)c2sc3ncccc3c2-n2c(C)ccc2C)cc1	·	·	·	·	–
O=C(NC(O)C(=O)c1ccccc1)c1ccccn1 (centres undefined)	–	–	·	–	15µM
O=C(O)c1ccc(N/N=C/c2ccc(-c3ccccc3Cl)o2)cc1	1.83µM	?	·	?	0.675µM
CCn1c(=O)n(CC(=O)Nc2cccc(OC)c2)c(=O)c2ccccc21	–	–	–	–	–
